Assay outcomes deposited in PubChem BioAssay by several laboratories.
Hits are enriched below; roughly 2% of the tested compounds scored in any of these assays.
MCL1 BIM primary = inhibitors of MCL1 binding to BIM-BH3, primary screen, biochemical, fluorescence polarization; Induced myeloid leukemia cell differentiation protein Mcl-1 (Homo sapiens), Q07820; 0.68% of 320,000 active; GST-MCL1 / FITC-Bim-BH3 fluorescence polarization; inhibition, % at 10.9 µM; AID 2057, 2009;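 active = inhibition above the mean inhibition of all tested compounds plus 3 SD, set per campaign, cut at about 40% in these data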;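 note: 0% = DMSO wells and 100% = unlabeled Bim-BH3 peptide control; higher means more loss of mP so more displacement of Bim peptide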
Target sequence (Q07820 whole entry, looked up): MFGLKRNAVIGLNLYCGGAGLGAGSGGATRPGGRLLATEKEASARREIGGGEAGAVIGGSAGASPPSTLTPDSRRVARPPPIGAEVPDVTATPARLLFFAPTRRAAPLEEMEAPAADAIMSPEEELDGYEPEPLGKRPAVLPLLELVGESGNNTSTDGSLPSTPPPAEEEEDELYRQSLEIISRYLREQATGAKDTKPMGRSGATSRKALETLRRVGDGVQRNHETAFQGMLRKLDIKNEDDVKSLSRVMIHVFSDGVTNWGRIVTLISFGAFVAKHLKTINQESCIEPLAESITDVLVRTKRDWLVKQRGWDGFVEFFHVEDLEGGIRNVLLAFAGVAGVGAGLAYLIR
Mcl1 Noxa PPI = Mcl-1/Noxa binding inhibitors, primary screen, biochemical, TR-FRET, 1536-well; Induced myeloid leukemia cell differentiation protein Mcl-1 (Homo sapiens), Q07820; TR-FRET Mcl-1/Noxa peptide binding, 2 h; 1.5% of 220,000 active; AID 1022, 2008; inhibition, % at 21.7 µM;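 active = compounds that cut the protein-peptide binding signal by more than 50% relative to plate controls in a single-dose test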;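 note: His-tagged Mcl-1 with rhodamine Noxa BH3 peptide and terbium anti-His antibody; 0% = Mcl-1 plus Noxa peptide wells and 100% = peptide-only wells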
Mcl1-Bid inh = Mcl-1/Bid binding inhibitors, primary screen, biochemical, TR-FRET, 1536-well | Induced myeloid leukemia cell differentiation protein Mcl-1 (Homo sapiens), Q07820 | TR-FRET Mcl-1/Bid-Dy647 peptide binding | inhibition, % at 21.7 µM | 0.97% of 220,000 active | AID 1021, 2008;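 active = compounds that cut the binding signal by more than half at the single screening dose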;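 note: His-tagged Mcl-1 with europium anti-His antibody binding Bid BH3 peptide; 0% = Mcl-1 plus peptide wells and 100% = peptide-only wells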
Bim-Mcl-1 = inhibitors of Bim peptide binding to Mcl-1, primary screen, biochemical, bead-based flow cytometry, multiplex. Induced myeloid leukemia cell differentiation protein Mcl-1 (Homo sapiens), Q07820. 0.1% of 190,000 active. inhibition, % at 10 µM. Bim peptide-Mcl-1 binding; in the data active = inhibition above about 40%;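 note: 0% = no compound tracer wells and 100% = peptide blocker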
The depositor's hits bear a star; / = no result given; + = active, no number.

SMILES | MCL1 BIM primary | Mcl1 Noxa PPI | Mcl1-Bid inh | Bim-Mcl-1
O=C(COC(=O)c1ccc(F)cc1F)NC(=O)Nc1ccc2c(c1)OCCO2 | -3 | / | / | /
CC(=O)Nc1ccc(NC(=O)COC(=O)c2c3c(nc4ccccc24)CCN(Cc2ccccc2)C3)cc1 | -1 | 2 | -14 | -3
C[C@@H](C(=O)NCCc1c[nH]c2ccccc12)[C@@H]1C[C@@]1(C)[C@@H](NC(=O)OCc1ccccc1)c1ccccc1 | -13 | -5 | -17 | 86*
COc1ccc(N2CC(C(=O)N3CCN(c4ccccc4)CC3)CC2=O)cc1 (stereo unspecified) | 2 | / | / | /
Cn1c(C(=O)OCC(=O)NCc2ccc(F)cc2)cc2occc21 | 0 | / | / | /
CCCCN1C(=O)N(C)C2C1N(C)C(=O)N2CCCC (stereo unspecified) | 6 | 63* | 2 | /
CCN(CC)c1ccc(/C=N/NC(=O)Cc2nnc(NC(=O)Nc3ccccc3)s2)cc1 | -7 | 73* | -67 | -12
COc1ccc2cc(C(=O)NCc3ccccc3CN3CCCC3)ccc2c1 | -1 | / | / | /
CCN(CC)c1ccc(C=Nc2cccnc2Cl)c(O)c1 | 51* | / | / | /
Cc1csc(NC(=O)CSc2nnc(NC(=O)NC(C)(C)C)s2)n1 | -3 | / | / | /
N=C1/C(=C/c2ccc(-c3cccc(C(=O)O)c3)o2)C(=O)N=C2SC(CC(=O)N3CCOCC3)=NN12 | 31 | / | / | /
Cc1cc(C)cc(OCC(=O)Nc2ccc(N3CCCC3)cc2)c1 | 12 | 67* | 5 | 9
O=[N+]([O-])c1cccc(C=Nc2cccc3ccccc23)c1O | 2 | / | / | /
Cc1nc(CSc2nc3[nH]ncc3c(=O)n2-c2ccccc2)cs1 | -9 | 7 | 84* | -2
CC(C)=C1C(=O)NN(c2ccc(C)c(Cl)c2)C1=O | 1 | -13 | -20 | 45*
COc1ccc(CNC(=O)COC(=O)c2cc(-c3ccco3)nc3ccccc23)cc1 | / | 89* | 9 | -1
O=C(O)c1cccc(NC(=S)N/N=C/c2ccccc2OCc2cccc(Br)c2)c1 | / | 56* | -38 | -3
CCCOc1ccc(Cc2nn3c(=O)/c(=C/c4ccco4)sc3nc2=O)cc1 | 18 | 75* | 0 | -4
O=C(/C=C/c1ccc(Br)o1)Nc1nnc(C2CC2)s1 | 4 | 62* | 18 | /
COc1ccc(Br)c2oc(S)cc(=O)c12 | 17 | 64* | -7 | -6
c1ccc2nc3ccccc3nc2c1 | 1 | 38 | 86* | 0
CN(C)C(=O)CN1C(=O)NC2(CCc3ccccc32)C1=O (stereo unspecified) | -3 | / | / | /
O=C(Nc1ccc(Cl)cc1)c1cccc(S(=O)(=O)Nc2ccccn2)c1 | 2 | / | / | /
CC(=O)N1CCN(c2c(F)c(F)c(C(F)(F)F)c(F)c2F)CC1 | / | 7 | 0 | -3
Cc1ccc(S(=O)(=O)/N=C(\CN2CCOCC2)N2CCCC2)cc1 | -9 | -7 | -3 | -1
SMILES | MCL1 BIM primary | Mcl1 Noxa PPI | Mcl1-Bid inh | Bim-Mcl-1
COc1cc(-c2nnc(COC(=O)c3c4c(nc5ccccc35)CCCC4)o2)cc(OC)c1OC | / | -4 | -11 | -1
Cc1nc(NCc2ccc3c(c2)OCO3)c2nnn(Cc3ccccc3)c2n1 | -6 | -2 | 33 | -3
Cc1cc(O)c(Sc2ncn[nH]2)cc1NS(=O)(=O)c1ccc(Cl)cc1 | 21 | / | / | /
Cc1cc(NC(=O)CSc2ncn[nH]2)no1 | 3 | -4 | -16 | 0
O=c1cc(CN2CCN(c3ccc(O)cc3)CC2)nc2scc(-c3ccccc3)n12 | 19 | 67* | -35 | 0
O=C(NNc1c2ccccc2nc2ccccc12)c1ccc(Cl)cc1 | 8 | / | / | /
O=C(Cn1nnc(-c2cccs2)n1)NNC(=O)c1ccccc1Cl | 4 | 22 | -17 | /
COc1ccc(C2C(C#N)=C(N)Oc3cccc(O)c32)cc1 (stereo unspecified) | -3 | / | / | /
Cc1c2cnn(CC(=O)Nc3c(F)c(F)cc(F)c3F)c(=O)c2c(C)n1Cc1ccc(F)cc1 | 7 | 62* | -16 | -2
COc1cccc(CN2CCSCC2)c1 | 0 | 41 | 62* | 0
CCCCc1nc2cc(C(=O)N(C)C3CCOCC3)ccc2o1 | -1 | / | / | /
CCc1nc(C)ccc1OCC(=O)O | -8 | 20 | 22 | -1
O=C(CC1SC2=NCCN2C1=O)Nc1ccc(Cl)cc1 (stereo unspecified) | 2 | -2 | -21 | -1
COc1cccc(C(=O)NC2CC3CCCC(C2)N3S(=O)(=O)c2ccccc2)c1 (stereo unspecified) | 6 | 6 | -50 | /
COc1ccc(C2=Nn3c(nnc3-c3ccco3)SC2)cc1 | 6 | 8 | -10 | 8
CN(CCOC(=O)C1c2ccccc2Oc2ccccc21)C(C)(C)C | 0 | 12 | 97* | 0
N#CC1=C(N)N2C(=C(C#N)C1c1ccc(Br)cc1)Nc1ccccc12 (stereo unspecified) | -17 | 50 | 51* | -5
O=C(Cn1cnc2cc([N+](=O)[O-])ccc2c1=O)Nc1cccc(S(=O)(=O)N2CCOCC2)c1 | 9 | 53* | -6 | -2
COc1ccc2[nH]c3c(=O)n(Cc4ccc(C(=O)N5CCC(C(N)=O)CC5)cc4)c(=S)[nH]c3c2c1 | -2 | 61* | -156 | 0
CNS(=O)(=O)c1ccc2nc(NC(=O)c3ccc(N4C(=O)CCC4=O)cc3)sc2c1 | 4 | 60* | -15 | -3
c1ccc(Cn2nnc3c(NCc4ccc5c(c4)OCO5)nc(C4CC4)nc32)cc1 | 6 | -26 | 52* | 3
COc1ccc(CN2CCN(S(=O)(=O)c3ccc(F)cc3)CC2)cc1OC | 5 | 13 | 35 | -1
CCOC(=O)c1c(C)oc2c1c1c(c3ccccc32)OCN(CCCC(=O)O)C1 | 3 | 53* | -21 | /
CCOC(=O)C1CCCN(Cc2ccccc2OCC)C1 (stereo unspecified) | 11 | 16 | 98* | -3
Cc1cccc(Nc2nc3c(S(=O)(=O)c4ccccc4)nnn3c3ccccc23)c1 | -14 | -41 | 57* | -2
SMILES | MCL1 BIM primary | Mcl1 Noxa PPI | Mcl1-Bid inh | Bim-Mcl-1
CCC1(c2ccccc2)NC(=O)N(CC(=O)NCc2ccccc2OC)C1=O (stereo unspecified) | -6 | / | / | /
COc1cc(/C=N/N(C)c2ccccc2)ccc1O | 3 | 56* | -36 | 0
COc1ccccc1C(=O)N1CCC(N2CCN(c3ccccc3OC)CC2)CC1 | 2 | 16 | 24 | /
CS(=O)(=O)c1ccc(NC(=O)c2ccc3c(c2)S(=O)(=O)N=C2CCCCCN23)cc1 | 6 | / | / | /
Cc1nn(C(C)C(=O)Nc2ccc3c(c2)OCO3)c(C)c1[N+](=O)[O-] (stereo unspecified) | 9 | -3 | -3 | -1
Cn1c(O)c(C2=c3ccccc3=NC2=O)[nH]c1=S | 26 | 23 | -39 | 2
COc1ccc(CCC(=O)Nc2ccc(S(=O)(=O)N3CCCC3)cc2)cc1OC | -4 | / | / | /
CCOc1ccc(-n2cc(-c3ccc(OC)c(OC)c3)[nH]c2=S)cc1 | 3 | 47 | -9 | -5
COc1cc(NCCC(=O)c2cccs2)c(OC)cc1Cl | 2 | 86* | -28 | -1
N/C(=N\OC(=O)CSc1ccccc1)c1ccncc1 | 0 | / | / | /
